Laboratory results taken from PubChem BioAssay AID1942 (Johns Hopkins Ion Channel Center, 2009).
The campaign covered roughly 2,400 compounds. About 580 (24%) were called active.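 Rule for the calls: active = activity change at or above the mean plus 3 SD of buffer wells without dofetilide, per plate; inactive = the rest.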 These entries were drawn from the full list.

The compounds below were run against Potassium voltage-gated channel subfamily KQT member 2 (Rattus norvegicus) (UniProt O88943) (assay: KCNQ2 potentiation in CHO cells – cell-based, FluxOR thallium flux, counter-screen for hERG block protector project, confirmation (AID 1942;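 note: normalized value minus buffer-control mean plus three SD of buffer wells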)). Settings: FluxOR thallium flux fluorescence, at 10 µM, stronger effect = higher value.
Chain of Potassium voltage-gated channel subfamily KQT member 2 (Rattus norvegicus) (O88943 whole entry, looked up): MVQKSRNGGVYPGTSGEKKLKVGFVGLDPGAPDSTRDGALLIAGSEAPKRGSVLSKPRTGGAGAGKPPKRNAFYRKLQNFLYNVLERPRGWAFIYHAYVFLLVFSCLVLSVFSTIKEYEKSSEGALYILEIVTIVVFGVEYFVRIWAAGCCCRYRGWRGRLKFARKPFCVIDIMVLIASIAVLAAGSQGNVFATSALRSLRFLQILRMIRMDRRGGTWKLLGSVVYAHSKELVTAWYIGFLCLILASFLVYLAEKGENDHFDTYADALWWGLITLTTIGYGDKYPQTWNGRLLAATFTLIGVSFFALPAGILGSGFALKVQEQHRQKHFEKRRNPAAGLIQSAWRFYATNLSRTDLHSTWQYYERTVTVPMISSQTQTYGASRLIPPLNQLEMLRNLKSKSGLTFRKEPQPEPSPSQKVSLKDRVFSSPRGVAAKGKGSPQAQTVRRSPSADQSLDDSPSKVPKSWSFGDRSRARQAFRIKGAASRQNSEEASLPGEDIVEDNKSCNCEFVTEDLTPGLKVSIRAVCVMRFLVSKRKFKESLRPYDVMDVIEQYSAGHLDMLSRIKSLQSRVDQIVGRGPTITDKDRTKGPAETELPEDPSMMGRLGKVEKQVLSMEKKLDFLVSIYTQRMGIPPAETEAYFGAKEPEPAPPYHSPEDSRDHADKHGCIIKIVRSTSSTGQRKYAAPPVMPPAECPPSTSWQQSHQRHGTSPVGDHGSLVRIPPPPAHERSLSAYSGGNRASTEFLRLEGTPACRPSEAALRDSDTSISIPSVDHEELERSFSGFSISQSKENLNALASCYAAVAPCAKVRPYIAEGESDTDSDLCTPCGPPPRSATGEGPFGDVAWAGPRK

SMILES | activity change, less the hit threshold
CC(C)C1Cc2c(sc3[nH]c(=S)n(Cc4ccccc4)c(=O)c23)CO1 (configuration not stated) | 19.3% (active)
CC(=O)C1C(=O)c2c(cccc2[N+](=O)[O-])C1=Nc1ccccc1C (configuration not stated) | -21.7% (inactive)
COc1cccc(OCC(=O)NNC(=O)C(=O)Nc2cccc(C)c2)c1 | 33.1% (active)
O=C(Nc1nnc(-c2ccc3c(c2)CCCC3)o1)c1ccc(Cl)cc1Cl | 30.2% (active)
CN(C)CCOC(=O)C1(c2ccccc2)CCCC1 | -12.9% (inactive)
CO/N=C(\CCC(=O)O)c1cccs1 | -9.3% (inactive)
CN(C)CCCN=C(NO)c1ccc(Cl)cc1Cl | -14.9% (inactive)
CCc1ccc(/C=N/NC(=O)c2nnn(-c3nonc3N)c2C(C)C)cc1 | -25.3% (inactive)
COc1ccc(Cn2c(O)cc(=O)[nH]c2=O)cc1 | -20.5% (inactive)
CC1CCN(C(=S)NC(=O)c2cccc([N+](=O)[O-])c2)CC1 | 5.8% (active)
COc1cc(/C=C2/SC(=S)N(CC(=O)O)C2=O)ccc1OCC(=O)Nc1ccc(C)c(C)c1 | -18.3% (inactive)
CSc1nc(C)c(Cc2ccccc2)c(=O)[nH]1 | -18.7% (inactive)
COC(=O)c1ccc(C2C(C#N)=C(N)Oc3cc(O)ccc32)cc1 (configuration not stated) | -8.7% (inactive)
O=C(CCc1ccccc1Cl)Nc1ccc(S(=O)(=O)N2CCOCC2)cc1 | -19.3% (inactive)
O=C(O)CCCNC(=O)c1nn(Cc2ccccc2)c(=O)c2ccccc12 | -5.2% (inactive)
COc1cc(C(=O)Nc2ccc(O)cc2C(=O)O)ccc1OC(C)=O | -10.8% (inactive)
CCCOc1ccc(-c2c(C(=O)N/N=C/c3ccccc3OCC)nnn2-c2nonc2N)cc1 | -19.7% (inactive)
O=C(NC(=S)Nc1cc(C(F)(F)F)ccc1N1CCOCC1)c1ccco1 | -11.4% (inactive)
O=C(NC(=S)Nc1nc(-c2cccc([N+](=O)[O-])c2)cs1)c1ccccc1Cl | -10.8% (inactive)
O=C(O)c1cccc2cc(-c3ccccc3)oc(=O)c12 | -17.7% (inactive)
Nc1nc2n(n1)C(=O)CC(c1ccc(Cl)cc1)N2 (configuration not stated) | -10.5% (inactive)
O=C(OCc1ccc(F)cc1)c1cc(S(=O)(=O)N2CCCCC2)ccc1N1CCOCC1 | -12.7% (inactive)
Cc1ccc2oc3c(c(=O)c2c1)C(c1cccs1)N(CCCN(C)C)C3=O (configuration not stated) | 7.1% (active)
O=c1c2ccc(Cl)cc2[nH]c(=S)n1CCC1=CCCCC1 | 9.4% (active)
CC(=O)Oc1c(-c2ccc(Br)o2)oc2ccccc2c1=O | 99.4% (active)

SMILES | activity change, less the hit threshold
COc1ccc(OC)c(NC(=O)C(=O)NNC(=O)C23CC4CC(CC(C4)C2)C3)c1 | 96.2% (active)
COc1cccc(/C=N/NC(=O)CSc2ccccc2C)c1O | -2.9% (inactive)
O=C(CN1C(=O)S/C(=C\c2cccs2)C1=O)Nc1ccc(C(=O)O)c(O)c1 | 21.5% (active)
CCOc1ccc(/C=C2\CCc3ccccc3C2=O)cc1 | -13.5% (inactive)
CCCC(=O)n1nc(-c2ccccc2)nc1N | -17.9% (inactive)
Cc1nc2cc3sc(C)nc3cc2s1 | -9.2% (inactive)
O=C(NC(=S)NCc1ccccc1)c1cccs1 | 5.6% (active)
Cc1ccc(C)c(NC(=O)CCN2C(=O)[C@@H]3Cc4ccccc4CN3C2=O)c1 | -23.4% (inactive)
CCOC(=O)c1c(N2C(=O)Nc3ccccc3N2O)n[nH]c1-c1cccc(Cl)c1 | -9.4% (inactive)
COc1cc(/C=C2/C(=O)NN(c3ccccc3)C2=O)cc(Br)c1O | -17.5% (inactive)
CN(C)S(=O)(=O)c1cccc(C(=O)Nc2cccnc2)c1 | -13.5% (inactive)
Cc1[nH]n(-c2cccc3ccccc23)c(=O)c1/C=N/c1sc2c(c1C#N)CCC2 | -0.6% (inactive)
O=C(C1CC1)N1N=C(c2ccccc2)CC1(O)C(F)(F)C(F)(F)F (configuration not stated) | -22.1% (inactive)
CCOC(=O)N1CCC(N2C(=O)c3ccccc3C2Nc2cccnc2)CC1 (configuration not stated) | -1.9% (inactive)
COc1ccc(-n2nc(C(=O)NCC(=O)NCc3ccc(F)cc3)c3ccccc3c2=O)cc1OC | -10.3% (inactive)
COc1cc2c(cc1OC)CN(C(=O)c1sccc1C)CC2 | -20.7% (inactive)
S=c1[nH]c2cc(-c3ccccc3)ccc2o1 | 86.2% (active)
Cc1cccc(OCC(=O)NCc2nc(-c3ccccc3)no2)c1 | -17.2% (inactive)
O=C(NC(=S)N1CCc2ccccc21)c1ccccc1 | 38.5% (active)
COc1ccc(NC(=O)COC(=O)c2c(C)noc2C)c(OC)c1 | -8.1% (inactive)
CCOC(=O)c1cccc(C(=O)Nc2nc3ccc(OC)cc3s2)n1 | -15.8% (inactive)
CCCCNC(=O)N1CCCC(C(=O)c2cc(C)c(OC)c(C)c2)C1 (configuration not stated) | -22.8% (inactive)
O=C1CC(O)(C(F)(F)F)Oc2c1ccc1ccccc21 (configuration not stated) | 28.3% (active)
COc1ccc(/C=C2\SC(=N)N(c3nccs3)C2=O)cc1OC | -16.2% (inactive)
CCCN1CCN(CCCNC(=O)Cn2nc(C)n3c(cc4cc(OC)ccc43)c2=O)CC1 | -25.2% (inactive)

SMILES | activity change, less the hit threshold
CCNC(=S)Nc1nc2c(cc1C(=O)OCC)CCCC2 | 6.4% (active)
O=C1CN(C(=O)COc2ccccc2F)c2ccccc2N1 | -18.7% (inactive)
Cc1ccc2[nH]c3c(c2c1)CNCC3 | -13.7% (inactive)
Cc1ccccc1NC1=C/C(=N\S(=O)(=O)c2ccc(C(=O)O)cc2)c2ccccc2C1=O | 10% (active)
Cc1cccc2nc(-c3cccnc3)c(NCCC(C)C)n12 | -51.2% (inactive)
COCCNC(=O)C(=O)N/N=C/c1ccc(C(=O)OC)cc1 | -24.8% (inactive)
CN1/C(=C/C=C(C#N)C#N)C=Cc2ccccc21 | -17.6% (inactive)
Cc1ccsc1CN(C(=O)c1ccc([N+](=O)[O-])cc1)C1CCS(=O)(=O)C1 (configuration not stated) | -17.5% (inactive)
C=CCSc1nc2sc3c(c2c(=O)n1CC)CCc1ccccc1-3 | 11.4% (active)
O=c1oc2ccccc2c(Cl)c1CN1CCCCC1 | 8.6% (active)
Cc1ccc(C)c(/C=C/C(=O)c2ccccc(=O)c2O)c1 | 29.3% (active)
COc1ccc(CC(=O)Nc2ccccc2Oc2ccccc2)cc1 | -0.3% (inactive)
CC(C)n1c(=S)[nH]c2scc(-c3cccs3)c2c1=O | 97.6% (active)
COc1ccc(-c2cn3nc(SCC(=O)NC4CCCCC4)ccc3n2)cc1 | -7.9% (inactive)
CC1Oc2ccccc2N(CC(=O)N2CCCCCC2)C1=O (configuration not stated) | -17.7% (inactive)
COc1ccc(-n2cnc3ccccc3c2=O)c([N+](=O)[O-])c1 | -12.6% (inactive)
O=C(N1CCOCC1)N1CCC(c2nc(-c3ccc(S(=O)(=O)N4CCOCC4)cc3)no2)CC1 | -23.6% (inactive)
COc1ccccc1NC(=O)C1CCCN1C(=O)Nc1ccc(F)cc1 (configuration not stated) | -19.8% (inactive)
O=S(=O)(NC(=S)NC1CCCCC1)c1ccc(Cl)cc1 | 19.8% (active)
Oc1ccc(Cl)cc1C1=NNC(c2cccs2)C1 (configuration not stated) | 9.1% (active)
O=C(NC(=S)Nc1nc(-c2ccccc2)cs1)c1cccs1 | -22.7% (inactive)
S=c1nc(-c2ccccc2)[nH]n1-c1ccccc1 | 51.8% (active)
Cc1ccc(C)n1-n1c(C)nc2scc(-c3ccccc3)c2c1=O | -30.9% (inactive)
Cc1ccc(C(=O)CC(=O)COc2ccc(Cl)cc2C)cc1 | -1.4% (inactive)
COc1ccc(C(=O)NC(=S)NCCO)cc1Br | -13.1% (inactive)

SMILES | activity change, less the hit threshold
Cc1nc(NC(=O)c2ccco2)sc1C(=O)O | -11.4% (inactive)
Cc1nnc(NC(=O)CN2CCN(Cc3ccc(F)cc3Cl)CC2)s1 | -27.8% (inactive)
CC(Oc1ccc(Cl)cc1Cl)C(=O)NC(=S)N1CCc2ccccc21 (configuration not stated) | 24.1% (active)
O=C(COC(=O)c1cnccn1)c1ccc(Cl)cc1 | -17% (inactive)
CSc1nsc(SCC(=O)Nc2ccccc2C(=O)O)n1 | -13% (inactive)
CCOC(=O)c1c(NC(=O)/C=C/c2ccco2)sc(C)c1C | -12% (inactive)
COc1ccc(OC)c(S(=O)(=O)Nc2ccc(O)c3ccccc23)c1 | -22.3% (inactive)
CC(C)N(Cc1ccccc1)C(=S)NC(=O)C1(C)CC1(Cl)Cl (configuration not stated) | 32.4% (active)
Cc1ccc(Cc2c[nH]c(=S)s2)cc1 | 52.8% (active)
Cc1ccccc1NC(=O)CC1S/C(=N/c2nccs2)N(C)C1=O (configuration not stated) | -17.1% (inactive)
O=c1[nH]c(=O)n(CCc2ccc(F)cc2)c(O)c1C=NCc1ccc2c(c1)OCO2 | -22.5% (inactive)
Fc1ccc(NC(=S)Nc2nccs2)cc1 | 1.8% (active)
CC(=O)NC1C(Oc2ccccc2C)OC(CO)C(O)C1O (configuration not stated) | -8.8% (inactive)
COc1ccc(CN(C)C(=O)c2cccc(NS(=O)(=O)c3ccccc3)c2)cc1F | -13.5% (inactive)
CCCN(C(=O)c1ccco1)c1nnc(-c2ccncc2)s1 | -7.4% (inactive)
Cc1ccc2nc(NC(=S)NC(=O)c3ccco3)sc2c1 | -6.5% (inactive)
CC(=O)Nc1ccccc1C(=O)C(=O)Nc1ccccc1 | -23.5% (inactive)
Nc1cc(N)nc(SCc2cc(=O)oc3cc4c(cc23)CCC4)n1 | -20.8% (inactive)
COc1ccccc1-n1c(CCC(=O)O)ccc1-c1ccccc1 | -13.3% (inactive)
O=c1c(O)c(-c2cccs2)oc2ccccc12 | 95.3% (active)
CCN(Cc1ccc(OC)c(F)c1)C(=O)C1CCCO1 (configuration not stated) | -7.1% (inactive)
COc1ccc(COC(=O)C2CCN(S(=O)(=O)c3cccs3)CC2)cc1 | -20.1% (inactive)
